Active and inactive are the calls of the source. Cut-off read from the data, not from the text of the source, unless noted: active = inhibition above about 80%; inactive = the rest.
How the values were obtained:
[1] = viability rescue of complex I mutant cybrids, primary screen, cell-based, galactose medium, ATP luminescence (AID 1645843;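 active = z-score of at least 1.8 in each of two replicates, scored against plate mean and spread of sample wells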;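 note: positive z means more ATP and so rescue of galactose-driven cybrid death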); conditions: complex I mutant cybrid cells, 72 h, stronger effect = higher value
[2] = LFS_MB_P medulloblastoma growth inhibition, cell-based, chromothripsis tumors, cisplatin or BGB combos (AID 1671449); conditions: LFS_MB_P medulloblastoma cells;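 note: cells exposed for 96 hours; 0% = vehicle DMSO and 100% = killing by high DMSO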
[3] = HDN33 neuroblastoma growth inhibition, cell-based, chromothripsis tumors, cisplatin or BGB combos (AID 1671450); conditions: HDN33 neuroblastoma cells, stronger effect = higher value;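 note: cells exposed to compound for four days; 0% = vehicle DMSO and 100% = cell killing by high DMSO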
[4] = ICB984 medulloblastoma cell growth inhibition, synergistic combos for chromothripsis tumors, cisplatin or BGB combos (AID 1671451; call rule not given here;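 note: cells exposed for 96 hours before readout; 0% = vehicle DMSO and 100% = killing by high DMSO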); conditions: ICB984 medulloblastoma cells, drug combinations, stronger effect = higher value
[5] = LFS_MB_1R medulloblastoma cell growth inhibition, synergistic combos for chromothripsis tumors, cisplatin or BGB combos (AID 1671452); conditions: LFS_MB_1R medulloblastoma cells, stronger effect = higher value;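 note: cells exposed for 96 hours before readout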
[6] = HTB85 osteosarcoma cell growth inhibition, synergistic combos for chromothripsis tumors, BGB or cisplatin IC20 combos (AID 1671453); conditions: HTB85 osteosarcoma cells, drug combinations, stronger effect = higher value;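 note: cells exposed for 96 hours before readout; 0% = vehicle DMSO and 100% = high DMSO killing control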
[7] = CRL2098 osteosarcoma cell growth inhibition, synergistic combos for chromothripsis tumors, BGB or cisplatin IC20 combos (AID 1671454); conditions: CRL2098 osteosarcoma cells, drug combinations, stronger effect = higher value;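 note: cells exposed for 96 h before readout; 0% = vehicle DMSO and 100% = killing by high DMSO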
[8] = HD-MB03 medulloblastoma cell growth inhibition, synergistic combos for chromothripsis tumors, BGB or cisplatin IC20 combos (AID 1671455; in the data active = inhibition above about 83%;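 note: 0% = vehicle DMSO and 100% = high DMSO as cytotoxic control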); conditions: HD-MB03 medulloblastoma cells, stronger effect = higher value
[9] = UWB1.289 ovarian carcinoma cell growth inhibition, synergistic combos for chromothripsis tumors, BGB or cisplatin combos (AID 1671456); conditions: UWB1.289 ovarian carcinoma cells, stronger effect = higher value;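 note: cells exposed to compound for four days; 0% = vehicle DMSO and 100% = killing by high DMSO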
[10] = LFS_MB_2R medulloblastoma cell growth inhibition, synergistic combos for chromothripsis tumors, cisplatin combos (AID 1671457); conditions: LFS_MB_2R medulloblastoma cells, stronger effect = higher value;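 note: cells exposed to compound for four days before readout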
[11] = MDA-MB-436 breast carcinoma cell growth inhibition, synergistic combos for chromothripsis tumors, BGB or cisplatin combos (AID 1671458; call rule not given here;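 note: cells exposed for 96 hours; 0% = vehicle DMSO and 100% = killing by high DMSO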); conditions: MDA-MB-436 breast carcinoma growth inhibition, drug combinations, stronger effect = higher value
[12] = UWB1.289_BRCA1 ovarian cancer growth, cell-based, BGB or cisplatin combinations (AID 1671459); conditions: UWB1.289 BRCA1 ovarian carcinoma, drug combinations, stronger effect = higher value
[13] = human astrocyte viability loss, single and combined drugs, cytotoxicity control for chromothriptic childhood tumor combination screen, cell-based, BGB or cisplatin IC20 combos (AID 1671460); conditions: Human astrocytes, drug combinations, stronger effect = higher value;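 note: cells exposed to compounds for 96 hours before viability readout; 0% = vehicle and 100% = killing control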
[14] = growth inhibition of BT084 medulloblastoma cells, cell-based, ICGC_MB145, cisplatin and BGB IC40 combos (AID 1671461); conditions: drug combinations, stronger effect = higher value;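 note: cells exposed to drugs for 96 hours; 0% = vehicle DMSO and 100% = high DMSO full killing control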
[15] = growth inhibition of RCMB18 medulloblastoma cells, cell-based, cisplatin and BGB IC40 combos (AID 1671462); conditions: stronger effect = higher value;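 note: cells exposed to compound for four days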
[16] = growth inhibition of CRL1545 osteosarcoma cells, cell-based, cisplatin and BGB IC20 combos (AID 1671464); conditions: stronger effect = higher value;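 note: cells exposed to compound for 96 hours before readout; 0% = vehicle DMSO and 100% = high DMSO killing control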
[17] = at 0.5 µM, stronger effect = higher value
[18] = measured here: combination with BGB IC20, at 0.005 µM
[19] = measured here: combination with BGB IC40, at 0.005 µM
[20] = measured here: combination with BGB IC40, at 0.05 µM
[21] = measured here: combination with cisplatin, at 0.5 µM, stronger effect = higher value
[22] = measured here: combination with cisplatin, at 5 µM, stronger effect = higher value
[23] = measured here: with BGB IC20 combination, at 0.5 µM
[24] = measured here: with cisplatin IC20 combination, at 0.5 µM
[25] = measured here: 5 uM single agent, at 5 µM
[26] = measured here: combination with cisplatin, at 0.5 µM
[27] = measured here: combination with cisplatin, at 5 µM
[28] = measured here: with BGB IC20, at 0.5 µM
[29] = measured here: with BGB IC20, at 5 µM
[30] = measured here: with cisplatin IC20, at 0.5 µM
[31] = measured here: with cisplatin IC20, at 5 µM

## O=C(Nc1cccnc1)c1csc(Cc2ccccc2)n1
[1]
  z-score: -0.815 (inactive)

## O=C(CCCCCCC(=O)Nc1ccc(I)cc1)NO
[2]; [17]
  inhibition: 14.6% (inactive)
[2]; [18]
  inhibition: -13.9%
[2]; [19]
  inhibition: -26.4%
[2]; [20]
  inhibition: -4.26%
[2]; [21]
  inhibition: 55%
[2]; [22]
  inhibition: 112%
[3]; BGB combo, at 5 µM
  inhibition: 92.7%
[3]; at 0.5 µM
  inhibition: 2.25% (inactive)
[3]; cisplatin combo, at 5 µM
  inhibition: 96.8%
[3]; [23]
  inhibition: 2.67%
[3]; [24]
  inhibition: 4.68%
[3]; single agent, at 5 µM
  inhibition: 96.1%
[4]; BGB IC20 combo, at 0.005 µM
  inhibition: -14%
[4]; BGB IC40 combo, at 0.005 µM
  inhibition: -21.6%
[4]; BGB IC40 combo, at 0.05 µM
  inhibition: 79.6%
[4]; at 0.5 µM
  inhibition: -43% (inactive)
[4]; cisplatin combo, at 0.05 µM
  inhibition: 78.8%
[4]; cisplatin combo, at 0.5 µM
  inhibition: -63.2%
[4]; cisplatin combo, at 5 µM
  inhibition: -38.3%
[4]; [25]
  inhibition: -6.51%
[5]; at 0.5 µM
  inhibition: 4.61% (inactive)
[5]; [20]
  inhibition: -30%
[5]; [26]
  inhibition: 7%
[5]; [27]
  inhibition: 97.8%
[6]; at 0.5 µM
  inhibition: -14.1% (inactive)
[6]; [28]
  inhibition: -30.7%
[6]; [29]
  inhibition: 58%
[6]; [30]
  inhibition: -7.38%
[6]; [31]
  inhibition: 98.3%
[6]; single agent, at 5 µM
  inhibition: 68.5%
[7]; at 0.5 µM
  inhibition: -40.1% (inactive)
[7]; measured here: combination with BGB at IC20, at 0.5 µM
  inhibition: -46.1%
[7]; measured here: combination with cisplatin at IC20, at 0.5 µM
  inhibition: -23.5%
[8]; at 0.5 µM
  inhibition: 12.8% (inactive)
[8]; measured here: combo with BGB at IC20, at 0.5 µM
  inhibition: 5.06%
[8]; measured here: combo with cisplatin at IC20, at 0.5 µM
  inhibition: 20.3%
[9]; at 0.5 µM
  inhibition: 14.7% (inactive)
[9]; measured here: inhibition with BGB combination, at 0.05 µM
  inhibition: -32%
[9]; measured here: inhibition with cisplatin combination, at 0.05 µM
  inhibition: -13.2%
[10]; at 0.5 µM
  inhibition: -12.8% (inactive)
[10]; [26]
  inhibition: 3.62%
[10]; [27]
  inhibition: 99%
[11]; at 0.5 µM
  inhibition: -16.9% (inactive)
[11]; measured here: BGB combination, at 0.5 µM
  inhibition: -27.7%
[11]; measured here: BGB combination, at 5 µM
  inhibition: 49.2%
[11]; measured here: cisplatin combination, at 0.5 µM
  inhibition: -20.6%
[11]; measured here: cisplatin combination, at 5 µM
  inhibition: 53.6%
[12]; BGB combination, concentration series, at 5 µM
  inhibition: 84.7%
[12]; at 0.5 µM
  inhibition: 7.03% (inactive)
[12]; cisplatin combination, concentration series, at 5 µM
  inhibition: 105%
[13]; at 0.5 µM
  inhibition: 29.2% (inactive)
[13]; measured here: combo with BGB IC20, at 0.5 µM
  inhibition: 30.5%
[13]; measured here: combo with cisplatin IC20, at 0.5 µM
  inhibition: 21.3%
[14]; at 0.5 µM
  inhibition: 12.2% (inactive)
[14]; cisplatin combination, at 0.5 µM
  inhibition: 29.6%
[14]; cisplatin combination, at 5 µM
  inhibition: 105%
[14]; measured here: BGB IC40 combination 0.05 uM, at 0.05 µM
  inhibition: -26.1%
[14]; single agent, at 5 µM
  inhibition: 103%
[15]; at 0.5 µM
  inhibition: 20.3% (inactive)
[15]; cisplatin combo, at 5 µM
  inhibition: 94.9%
[15]; measured here: BGB IC40 combination, at 0.05 µM
  inhibition: -10.7%
[15]; [26]
  inhibition: 54.3%
[15]; single agent, at 5 µM
  inhibition: 85.9%
[16]; at 0.5 µM
  inhibition: 46.9% (inactive)
[16]; [23]
  inhibition: 39.3%
[16]; [24]
  inhibition: 50.7%
[16]; single agent, at 0.05 µM
  inhibition: -7.66%
[16]; single agent, at 5 µM
  inhibition: 95.3%

## CC(=O)c1c(C)cc(C)c(CNC(C)CCCC(C)(C)O)c1C (stereo not given)
[1]
  z-score: -0.52 (inactive)

## O=C1N=c2ccccc2=C1c1c(O)[nH]c2ccccc12
[2]; [17]
  inhibition: -10.5% (inactive)
[2]; [18]
  inhibition: -1.18%
[2]; [19]
  inhibition: -11.2%
[2]; [20]
  inhibition: -2.67%
[2]; [21]
  inhibition: -21%
[2]; [22]
  inhibition: 114%
[3]; BGB combo, at 5 µM
  inhibition: 61%
[3]; at 0.5 µM
  inhibition: 5.47% (inactive)
[3]; cisplatin combo, at 5 µM
  inhibition: 51.4%
[3]; [23]
  inhibition: 16.4%
[3]; [24]
  inhibition: -3.78%
[3]; single agent, at 5 µM
  inhibition: 45.3%
[4]; BGB IC20 combo, at 0.005 µM
  inhibition: 11.6%
[4]; BGB IC40 combo, at 0.005 µM
  inhibition: 12.6%
[4]; BGB IC40 combo, at 0.05 µM
  inhibition: 98.1%
[4]; at 0.5 µM
  inhibition: -13.3% (inactive)
[4]; cisplatin combo, at 0.05 µM
  inhibition: 98%
[4]; cisplatin combo, at 0.5 µM
  inhibition: -8.2%
[4]; cisplatin combo, at 5 µM
  inhibition: -23.1%
[4]; [25]
  inhibition: -12.3%
[5]; at 0.5 µM
  inhibition: 38.6% (inactive)
[5]; [20]
  inhibition: -8.14%
[5]; [26]
  inhibition: 68.7%
[5]; [27]
  inhibition: 104%
[6]; at 0.5 µM
  inhibition: -27.2% (inactive)
[6]; [28]
  inhibition: -36.8%
[6]; [29]
  inhibition: 49.4%
[6]; [30]
  inhibition: -31.8%
[6]; [31]
  inhibition: 19.9%
[6]; single agent, at 5 µM
  inhibition: 73.7%

From PubChem BioAssay
